Assay [1] has as its target Calcium and integrin-binding protein 1 (Homo sapiens) (UniProt Q99828). The assay can be described thus: Primary qHTS for Identification of Calcium Integrin Binding Protein 1 (CIB1) Competitor (AID 1508620).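 Also: GST tagged CIB1 binding a fluorescein labelled alphaIIb integrin peptide tracer; top concentration of the series differs between compounds.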 A digest of the protocol: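 CIB1-GST (1 uM final) and compound incubated 15 min at room temperature before adding FITC-alphaIIb peptide tracer (100 nM final). Competition for binding read by fluorescence polarization (ex 480, em 540) after another 15 min at room temperature.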
(qHTS replaces the single test concentration by a dilution series.)

Assay [2] addresses Cytochrome P450 2D6 (Homo sapiens) (UniProt P10635). The assay is described as follows: Cytochrome P450 family 2 subfamily D member 6 (CYP2D6) small molecule antagonists: luciferase biochemical (cell-free) qHTS assay (AID 1645840; active = well fitted curve in the direction sought with a large enough effect in the repeat runs; an effect the other way counts as inactive or inconclusive; also: nearly all actives have a fitted effect of over 55% in size; also: potency is read from the fitted curve at half-maximal effect). The essentials: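 P450-Glo luminescent screen: recombinant CYP2D6 enzyme–proluciferin substrate mix preincubated with compound 10 min at room temperature, then NADPH regeneration added for 1 h at room temperature. Detection reagent added for 20 min; luciferin light read as relative luminescence units.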

The nature of assay [3]: Primary qHTS for inhibitors of nuclear receptor binding SET domain protein 2 (NSD2) in an isogenic RCH-ACV NSD2 p.E1099K mutant (9B) (AID 1645876). Also: nearly all actives have a fitted effect of over 70% in size. Also: potency is read from the fitted curve at half-maximal effect.
Assay [4] addresses Cytochrome P450 2C9 (Homo sapiens) (UniProt P11712). The assay is described as follows: Cytochrome P450 family 2 subfamily C member 9 (CYP2C9) small molecule antagonists: luciferase biochemical (cell-free) qHTS assay (AID 1645842; active = well fitted curve in the direction sought with a large enough effect in the repeat runs; an effect the other way counts as inactive or inconclusive; also: nearly all actives have a fitted effect of over 55% in size; also: potency is read from the fitted curve at half-maximal effect). A digest of the protocol: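 Luminescence, after 20 min with luciferin detection reagent, reflected CYP2C9 turnover during a 1 h NADPH-driven reaction at 37C. Enzyme-substrate mix contained 0.4% bovine serum albumin and was preincubated with compound 10 min at room temperature.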

Assay [5] in a line: Primary qHTS for inhibitors of nuclear receptor binding SET domain protein 2 (NSD2) in an RCH-ACV wild type WT cells (2C) (AID 1645877). Also: nearly all actives have a fitted effect of over 70% in size. Also: potency is read from the fitted curve at half-maximal effect.

Several values for one entry are separate records, joined by “and”; a condition that tells them apart may be missing. Equal values may be shown once. Records with an inconclusive call do not appear. Activity calls are given as the source filed them. Unless noted, calls follow the shape of the dose curve; as a rule, active = well fitted curve in the direction sought with a large enough effect; inconclusive = small, poorly fitted or top-dose-only effect, or another doubt; inactive = no such curve, though single readings can be large; an effect the other way counts as inactive or inconclusive.

Chain of Cytochrome P450 2D6 (Homo sapiens) (P10635 whole entry, looked up): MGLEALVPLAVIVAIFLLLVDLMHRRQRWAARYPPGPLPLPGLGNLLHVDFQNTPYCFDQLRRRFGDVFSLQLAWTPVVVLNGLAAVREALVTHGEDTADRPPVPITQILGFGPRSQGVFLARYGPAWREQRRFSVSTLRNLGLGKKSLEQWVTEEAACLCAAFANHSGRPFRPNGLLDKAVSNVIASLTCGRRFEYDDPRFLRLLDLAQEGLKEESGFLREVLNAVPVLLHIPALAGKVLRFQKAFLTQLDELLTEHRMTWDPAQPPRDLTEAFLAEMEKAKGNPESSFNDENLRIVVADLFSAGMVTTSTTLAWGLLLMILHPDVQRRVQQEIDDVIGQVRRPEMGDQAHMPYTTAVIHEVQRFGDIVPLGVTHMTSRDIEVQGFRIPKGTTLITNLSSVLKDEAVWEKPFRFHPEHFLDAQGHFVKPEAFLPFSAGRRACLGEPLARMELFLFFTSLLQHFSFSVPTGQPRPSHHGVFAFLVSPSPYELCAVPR
Chain of Calcium and integrin-binding protein 1 (Homo sapiens) (Q99828 whole entry, looked up): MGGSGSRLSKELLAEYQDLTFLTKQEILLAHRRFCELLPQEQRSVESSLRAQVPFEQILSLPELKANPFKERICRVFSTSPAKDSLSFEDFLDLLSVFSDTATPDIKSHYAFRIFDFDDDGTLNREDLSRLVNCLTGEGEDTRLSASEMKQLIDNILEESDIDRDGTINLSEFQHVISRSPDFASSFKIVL
Chain of Cytochrome P450 2C9 (Homo sapiens) (P11712 whole entry, looked up): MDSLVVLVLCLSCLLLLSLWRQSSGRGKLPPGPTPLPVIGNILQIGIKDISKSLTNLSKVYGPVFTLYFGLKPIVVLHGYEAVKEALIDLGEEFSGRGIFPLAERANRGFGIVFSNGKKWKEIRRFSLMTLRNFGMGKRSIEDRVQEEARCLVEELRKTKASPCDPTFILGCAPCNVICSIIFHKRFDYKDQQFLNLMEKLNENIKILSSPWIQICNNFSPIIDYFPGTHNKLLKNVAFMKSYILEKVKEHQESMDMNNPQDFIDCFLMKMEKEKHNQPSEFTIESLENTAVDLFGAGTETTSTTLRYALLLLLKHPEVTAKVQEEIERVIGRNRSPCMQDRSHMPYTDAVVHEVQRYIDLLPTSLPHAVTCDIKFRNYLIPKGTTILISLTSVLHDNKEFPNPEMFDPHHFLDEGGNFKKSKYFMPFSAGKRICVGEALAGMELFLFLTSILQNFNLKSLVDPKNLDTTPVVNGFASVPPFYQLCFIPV

Consider `Cc1cc(CS(=O)(=O)c2ccccc2)cc(OCc2ccc(CN3CCCC3CO)cc2)c1` (stereo unspecified), for which the Potency result in assay [1] was “inactive”. The Potency in assay [2] was 0.952 µM (active); in assay [3], 14.5 µM (active).
In the case of `CC(F)(F)CN1CCOc2c(nn(-c3ccccc3Cl)c2-c2ccc(Cl)cc2)C1=O`, the Potency result in assay [1] was “inactive”. The Potency was 13.5 µM (active) in assay [2], 13.5 µM (active) in assay [4] and 18.3 µM (active) in assay [5].
As to `CCCNCCc1ccc(NS(=O)(=O)c2ccc(OC(F)(F)F)cc2)cc1`, the Potency entry in assay [1] is “inactive”. Further, the Potency in assay [2] was 1.34 µM (active); in assay [4], 8.49 µM (active); in assay [5] it was 14.5 µM (active).
In the case of `Cc1c(C(=O)NCc2cccnc2)nn(-c2ccc(Cl)cc2Cl)c1-c1ccc(Cl)cc1`, the Potency result in assay [1] was “inactive”. In addition, the Potency in assay [2] was 0.213 µM (active); in assay [4], 5.35 µM (active); in assay [5], 20.5 µM (active).
Regarding `O=C(NCCCc1ccccc1)C1CCC(CNS(=O)(=O)c2cccc3nsnc23)CC1` (stereo unspecified), the Potency result in assay [1] was “inactive”. For the same compound, the Potency in assay [2] is 10.7 µM (active); in assay [4], 9.52 µM (active); in assay [5], 11.5 µM (active).
For `CC1=C(c2ccc(NC(=O)c3c(F)cccc3F)cc2)CN(c2nccs2)CC1`, the Potency entry in assay [1], in assay [2] and in assay [3] was “inactive” in each case.
Turning to `CCC[C@H](N[C@H]1CCc2cc(F)cc(F)c2C1)C(=O)Nc1cn(C(C)(C)CNCC(C)(C)C)cn1`, the Potency result in assay [1] and in assay [2] was “inactive” in each case. Besides, the Potency in assay [3] is 16.3 µM (active) and 13.2 µM (active); in assay [5], 13.2 µM (active).
On to `Cc1cc(C)c(-n2cc(C)c3c(Cl)nc(C)nc32)c(C)c1`, for which the Potency entry in assay [1], in assay [2] and in assay [5] was “inactive” in each case. The Potency in assay [4] was 10.7 µM (active).
With `c1cc(NCCc2c[nH]c3ccccc23)cc(Nc2ccncc2)c1`, the Potency result in assay [1] was “inactive”. Also, the Potency in assay [2] is 0.477 µM (active); in assay [4], 0.674 µM (active); in assay [3] it was 7.28 µM (active); in assay [5] it was 3.25 µM (active).
As to `Cc1ccc(NC(=O)C(C)C)cc1C1CCN(Cc2ccc(Oc3ccc(F)c(F)c3)cc2)CC1`, the Potency entry in assay [1] was “inactive”. Moreover, the Potency in assay [2] was 5.35 µM (active); in assay [4], 9.52 µM (active); in assay [3], 12.9 µM (active); in assay [5], 9.16 µM (active).
`C[C@@H]1CCCN1CCc1cc2cc(-c3ccc(C#N)cc3)ccc2o1`: the Potency entry in assay [1] and in assay [4] was “inactive” throughout. In addition, the Potency in assay [2] is 13.5 µM (active); in assay [5], 20.5 µM (active).
`CCCCNc1ncc2c(-c3ccc(S(=O)(=O)N4CCOCC4)cc3)nn(C3CCC(O)CC3)c2n1` (stereo unspecified): the Potency entry in assay [1] and in assay [2] was “inactive” in each case. In addition, the Potency in assay [4] is 9.52 µM (active); in assay [5], 1.03 µM (active).
On to `COc1ccc2c(c1O[C@H]1CCNC1)CCC2`, for which the Potency result in assay [1], in assay [3] and in assay [5] was “inactive” throughout. The Potency in assay [2] was 16.9 µM (active).
As to `CN(C)CCn1cc(-c2ccc(F)cc2)c(-n2cccc2)n1`, the Potency result in assay [1] and in assay [3] was “inactive” each time. Also, in assay [2], the Potency is 15.1 µM (active).
In the case of `O=c1ccc2ccc(OCCCCN3CCN(c4cccc5sccc45)CC3)cc2[nH]1`, the Potency entry in assay [1] was “inactive”. For the same compound, the values for the Potency in assay [2], in assay [3] and in assay [5] were 1.34 µM (active), 14.5 µM (active) and 16.3 µM (active), respectively.
For `CC(=O)Nc1nc(C)c(-c2nc(N3CCCC(O)C3)no2)s1` (stereo unspecified), the Potency result in assay [1] is “inactive”. The Potency is 4.25 µM (active) in assay [2] and 0.916 µM (active) in assay [3].
`CC[C@@H](Nc1c(Nc2cccc(C(=O)N(C)C)c2O)c(=O)c1=O)c1cc(C(C)C)co1`: the Potency result in assay [1] is “inactive”. Besides, the Potency in assay [2] was 16.9 µM (active); in assay [4] it was 5.35 µM (active); in assay [5], 16.3 µM (active).
As to `NCC1CCN(c2nccc(-c3ccc4ccccc4c3)n2)CC1`, the Potency result in assay [1] is “inactive”. Also, the Potency was 9.52 µM (active) in assay [2], 0.849 µM (active) in assay [4], 1.86 µM (active) in assay [3] and 1.18 µM (active) in assay [5].
With `CC(C)c1ccc(NC(=O)c2cccs2)c(-c2nc3ccccc3[nH]c2=O)c1`, the Potency result in assay [1] is “inactive”. The Potency in assay [2] is 13.5 µM (active); in assay [4], 10.7 µM (active); in assay [5], 16.3 µM (active).
On the same counts, the results for `O=C(NCC1(c2nc(-c3ccccc3)cs2)CCOCC1)c1cccc(-c2noc(C(F)(F)F)n2)c1` are “inactive”, “inactive”, 3.01 µM (active) and 25.8 µM (active).
Turning to `Cc1cccc(CC(=O)N2CCc3c2ccc(-c2cn(C)c4ncnc(N)c24)c3F)n1`, the Potency result in assay [1] and in assay [2] was “inactive” throughout. The figures for the Potency in assay [4] and in assay [5] were 10.7 µM (active) and 16.4 µM (active), respectively.
Take `O=c1cc(OCc2ccc(F)cc2)ccn1-c1ccc(OCCN2CCCC2)cc1`: the Potency result in assay [1] is “inactive”. The Potency in assay [2] is 16.9 µM (active); in assay [3] it was 23 µM (active); in assay [5] it was 8.17 µM (active).
With `Cn1ncnc1[C@@H]1c2n[nH]c(=O)c3cc(F)cc(c23)N[C@H]1c1ccc(F)cc1`, the Potency result in assay [1], in assay [2] and in assay [4] was “inactive” in each case. In addition, the Potency in assay [3] was 20.5 µM (active); in assay [5] it was 9.16 µM (active).
Regarding `Cc1cc(C)cc(-c2cnc3cc(Cl)c(-c4cccc(O)c4)cc3c2OCCCN)c1`, the Potency result in assay [1] was “inactive”. The Potency was 7.56 µM (active) in assay [2], 1.2 µM (active) in assay [4] and 16.3 µM (active) in assay [5].
As to `CCOC(=O)N1c2ccc(C(F)(F)F)cc2C(N(Cc2cc(C(F)(F)F)cc(C(F)(F)F)c2)C(=O)OC)CC1CC` (stereo unspecified), the Potency result in assay [1], in assay [2], in assay [4], in assay [3] and in assay [5] was “inactive” each time.

The record behind these values is PubChem BioAssay (NCATS).
